Tau ThT inhib = qHTS for Inhibitors of Tau Fibril Formation, Thioflavin T Binding. Microtubule-associated protein tau (Homo sapiens), P10636. recombinant tau K18 P301L, heparin-induced fibrillization, ThT fluorescence. Potency, µM (top dose mostly 57.4 µM), without a hit: at the highest dose activity, negative = inhibition, most hits filed as inhibitors. actives 2.1% (n = 270,000); further: nearly all actives have a fitted effect of over 55% in size
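Tau K18 P301L fragment (15 uM unlabeled plus 0.24 uM Alexa 594-labeled) in 100 mM sodium acetate pH 7 with compound, fibrillization induced by 20 uM heparin for 6 hr at 37 C. Thioflavin T (30 uM) added, fluorescence read after 1 hr (ex 450, em 510 nm).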
HPGD inh = qHTS Assay for Inhibitors of HPGD (15-Hydroxyprostaglandin Dehydrogenase). 15-hydroxyprostaglandin dehydrogenase [NAD(+)] (Homo sapiens), P15428. purified HPGD, NADH fluorescence kinetic, PGE2 substrate. Potency, µM, inactives show at the highest dose activity change, negative = inhibition, hits mostly inhibitors. actives 4.3% (n = 150,000); active means well fitted inhibition curve with a large enough effect, not every such curve was filed as active; inconclusive means small, poorly fitted or top-dose-only effect, or another doubt; inactive means no such curve, though single readings can be large or run the other way
Target sequence (P15428 whole entry, looked up): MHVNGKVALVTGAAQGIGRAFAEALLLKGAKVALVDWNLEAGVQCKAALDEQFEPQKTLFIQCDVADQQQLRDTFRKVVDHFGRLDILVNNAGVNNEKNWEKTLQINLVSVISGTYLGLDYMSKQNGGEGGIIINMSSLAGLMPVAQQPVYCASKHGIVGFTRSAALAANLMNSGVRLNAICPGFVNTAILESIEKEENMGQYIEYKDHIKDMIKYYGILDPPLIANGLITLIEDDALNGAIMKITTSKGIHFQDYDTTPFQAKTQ
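NADH formation kinetics: reaction with 30 uM PGE2 and 1 mM NAD+ (final), 20 nM enzyme, Tris-HCl pH 8 with Tween 20, after 15 min compound preincubation at room temperature. Fluorescence change, last versus first of five reads.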
Tau fluor cs = Counterscreen qHTS for Inhibitors of Tau Fibril Formation, Fluorescence Polarization. tau K18 P301L (four-repeat tau fragment) Alexa594 fluorescence, heparin fibrillization. Potency, µM (titrated, usually from 57.7 µM), without a hit: top-dose activity change, negative = decrease. actives 0.93% (n = 280,000); further: nearly all actives have a fitted effect of over 55% in size
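Human K18 P301L tau (15 uM unlabeled plus 0.24 uM Alexa 594-labeled, final) in 100 mM sodium acetate pH 7 was mixed with compound and 20 uM heparin and incubated 6 hr at 37 C.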
ALDH1A1 inh = qHTS Assay for Inhibitors of Aldehyde Dehydrogenase 1 (ALDH1A1); Aldehyde dehydrogenase 1A1 (Homo sapiens), P00352; Purified ALDH1A1, NADH fluorescence, propionaldehyde substrate; Potency, µM (highest dose often 75.3 µM), without a hit: top-dose activity, negative = inhibition, most hits filed as inhibitors; actives 7.3% (n = 220,000); active means well fitted inhibition curve with a large enough effect, not every such curve was filed as active; inconclusive means small, poorly fitted or top-dose-only effect, or another doubt; inactive means no such curve, though single readings can be large or run the other way;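 further: plate controls were no enzyme wells and a reference inhibitor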
Tau fibril FP = qHTS for Inhibitors of Tau Fibril Formation, Fluorescence Polarization. Microtubule-associated protein tau (Homo sapiens), P10636. K18 P301L tau heparin fibrillization, Alexa594 FP, 6 h. Potency, µM (highest dose often 57.7 µM), without a hit: at the top dose activity, negative = inhibition, usual class: inhibitors. actives 0.39% (n = 280,000); further: nearly all actives have a fitted effect of over 55% in size
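Recombinant K18 P301L […], labeled with Alexa 594 at 0.24 uM over 15 uM unlabeled; heparin inducer 20 uM final; 37 C, 6 hr; FP endpoint.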
NPSR antag = qHTS Assay for Antagonists of the Neuropeptide S Receptor: cAMP Signal Transduction. Q6W5P4. CHO-NPSR cells, cAMP TR-FRET, antagonist mode. Potency, µM (doses to about 38.3 µM), for the others: at the highest dose activity change, negative = inhibition, hits mostly inhibitors. actives 1% (n = 220,000); further: nearly all actives have a fitted effect of over 50% in size
Target sequence (Q6W5P4 whole entry, looked up): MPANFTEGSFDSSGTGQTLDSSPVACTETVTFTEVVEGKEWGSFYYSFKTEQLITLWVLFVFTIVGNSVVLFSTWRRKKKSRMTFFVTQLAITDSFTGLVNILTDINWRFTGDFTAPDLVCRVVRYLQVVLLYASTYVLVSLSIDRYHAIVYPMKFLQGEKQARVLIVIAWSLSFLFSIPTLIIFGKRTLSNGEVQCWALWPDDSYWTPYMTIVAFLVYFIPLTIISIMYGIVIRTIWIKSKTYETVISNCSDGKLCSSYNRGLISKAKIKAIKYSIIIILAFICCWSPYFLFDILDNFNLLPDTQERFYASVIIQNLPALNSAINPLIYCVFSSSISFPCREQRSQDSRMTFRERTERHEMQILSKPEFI
Starred values were filed as active, the others as inactive; [ ] = dose if it differs, or a comment. Only some compounds are listed: those with a hit (about 9.5% of all), similar ones and a draw of the others. Unless noted, the call rests on the fitted dose curve; in most records, active means well fitted curve in the direction sought with a large enough effect; inconclusive means small, poorly fitted or top-dose-only effect, or another doubt; inactive means no such curve, though single readings can be large; an effect the other way counts as inactive or inconclusive. Unless noted, on the % scale 0 is the no-effect control and ±100 the full control effect; potency means the concentration at half of the fitted maximal effect.

`Cc1cc2oc(=O)cc(CN3CCOCC3)c2cc1C` gave Tau ThT inhib -9%, HPGD inh -1%, Tau fluor cs -9%, ALDH1A1 inh 1%, Tau fibril FP -3% and NPSR antag -2%[46.1 µM].
For CCCn1c(=O)c2sccc2n2c(CCCC(=O)Nc3ccc(C)c(F)c3)nnc12 the results were Tau ThT inhib -8%, Tau fluor cs -20% and Tau fibril FP -8%.
For O=C(COC(=O)C1CC(=O)N(Cc2ccccc2)C1)c1ccc(Br)cc1 (stereo unspecified) the results were Tau ThT inhib 7%, HPGD inh -10%, Tau fluor cs 4%, ALDH1A1 inh 1%, Tau fibril FP 0% and NPSR antag 14%.
Screening CCCCCC(=O)N1CCN(CCN=CC2=C(O)CC(c3ccc(OC)cc3)CC2=O)CC1 (stereo unspecified) returned Tau ThT inhib -14%, HPGD inh -17%, Tau fluor cs -3%, ALDH1A1 inh inconclusive, Tau fibril FP 1% and NPSR antag -17%[46.1 µM].
For O=C(C1CCCCC1)N1CC(=O)N2CCc3ccccc3[C@@H]2C1 the results were HPGD inh -9% and ALDH1A1 inh inconclusive.
For N#CC1=C(S)N(c2ccc(F)cc2)C(c2cccs2)NC1=O (stereo unspecified) the results were Tau ThT inhib inconclusive, HPGD inh -6%, Tau fluor cs -13%, ALDH1A1 inh 3%, Tau fibril FP inconclusive and NPSR antag -12%[46.1 µM].
`COc1ccc(OCCC(=O)N2CCCCC2)cc1` gave Tau ThT inhib -4%, HPGD inh 16µM*, Tau fluor cs 3%, ALDH1A1 inh 1%, Tau fibril FP -3% and NPSR antag 0%[46.1 µM].
COc1ccccc1N1CSC2=C(C#N)C(c3ccc(SC)cc3)CC(=O)N2C1 (stereo unspecified) was read as Tau ThT inhib 28µM*, HPGD inh 8.9µM*, Tau fluor cs -24%, ALDH1A1 inh 8.9µM*, Tau fibril FP inconclusive and NPSR antag -8%[46.1 µM].
COc1ccc(Nc2cc(C(=O)NCCCN(C)C3CCCCC3)c3ccccc3n2)cc1 was read as Tau ThT inhib inconclusive, Tau fluor cs 11µM*[quencher] and Tau fibril FP inconclusive.
Screening O=[N+]([O-])c1ccc(C2=NN(CCO)C(=Nc3ccc(OC(F)(F)F)cc3)SC2)cc1 returned Tau ThT inhib 14µM*, Tau fluor cs inconclusive, ALDH1A1 inh inconclusive, Tau fibril FP 14% and NPSR antag 56%.
`CCOC(=O)c1cccc(NC(=O)c2ccc(N(C)C)cc2)c1` gave Tau ThT inhib inconclusive, HPGD inh -21%, Tau fluor cs inconclusive, ALDH1A1 inh inconclusive, Tau fibril FP 17% and NPSR antag 5%.
`COc1ccc(C(=O)N2CCC(C(=O)c3c(C)cc(C)cc3C)CC2)cc1` gave Tau ThT inhib -24%, Tau fluor cs -8%, ALDH1A1 inh 22µM*, Tau fibril FP 9% and NPSR antag 26%.
COC(=O)NC(/C(C(=O)OC)=C(\C)NCc1ccccc1)c1ccc(Cl)cc1 (stereo unspecified) was read as Tau ThT inhib 1%[11.5 µM], Tau fluor cs 0%[11.6 µM], ALDH1A1 inh -2%[13.5 µM] and Tau fibril FP -8%[11.6 µM].
For N#Cc1nc(-c2ccco2)oc1NCCCN1CCOCC1 the results were Tau ThT inhib -3%, HPGD inh inconclusive, Tau fluor cs -7%, ALDH1A1 inh inconclusive, Tau fibril FP -6% and NPSR antag 0%[46.1 µM].
For CCN(CC)C(=O)Oc1ccc2c(=O)c(-c3ccc(OC)cc3)c(C)oc2c1 the results were Tau ThT inhib inconclusive, HPGD inh -14%, Tau fluor cs -11%, ALDH1A1 inh 14µM*, Tau fibril FP 1% and NPSR antag inconclusive.
`CCn1c(C)nc2cc(C(=O)N=Nc3c(O)[nH]c4c(C)cc(C)cc34)ccc21` gave Tau ThT inhib 7.1µM*, HPGD inh -20%, Tau fluor cs -26%, ALDH1A1 inh -2%, Tau fibril FP -12% and NPSR antag -14%.
For CCOC(=O)N/N=C(\C)c1ccc(-n2cnnn2)cc1 the results were Tau ThT inhib inconclusive, Tau fluor cs 1%, ALDH1A1 inh 6%, Tau fibril FP 6% and NPSR antag 4%.
`Cc1cc(NC(=O)CSc2nc3c(cc2C#N)CCCC3)no1` gave Tau ThT inhib inconclusive, HPGD inh inconclusive, Tau fluor cs -6%, ALDH1A1 inh inconclusive, Tau fibril FP 4% and NPSR antag inconclusive.
For Cc1ccc(C(=O)Oc2oc(-c3ccco3)nc2C=Nc2ccccc2)cc1 the results were Tau ThT inhib inconclusive, HPGD inh 7.1µM*, Tau fluor cs -15%, ALDH1A1 inh inconclusive, Tau fibril FP inconclusive and NPSR antag -22%[46.1 µM].
Cc1cccn2c(=O)cc(CSc3nnc(NC(=O)COc4ccccc4)s3)nc12 was read as Tau ThT inhib -2%, Tau fluor cs -12% and Tau fibril FP -6%.
`CCN1C(=O)c2cccc3c(NC(=O)C4CCCCC4)ccc1c23` gave Tau ThT inhib inconclusive, Tau fluor cs -3%, ALDH1A1 inh 4µM*, Tau fibril FP 3% and NPSR antag -23%[46.1 µM].
CCn1c(CN2CCCCC2)nc2cc(NC(=O)COc3ccc([N+](=O)[O-])cc3)ccc21 was read as Tau ThT inhib -12%, Tau fluor cs -4% and Tau fibril FP 8%.
O=C1/C(=C\c2ccc(O)cc2)SC(=S)N1c1cccnc1 was read as Tau ThT inhib inconclusive, Tau fluor cs -27%, ALDH1A1 inh 0%, Tau fibril FP -20% and NPSR antag -2%.
Cc1ccc(C(=O)N2CCN(C)CC2)cc1S(=O)(=O)N1CCCCC1 was read as Tau ThT inhib -4%, HPGD inh -21%, Tau fluor cs 0%, ALDH1A1 inh inconclusive, Tau fibril FP -3% and NPSR antag 0%[46.1 µM].
For Cc1cccc(NC(=O)C(NS(=O)(=O)c2ccc3c(c2)oc(=O)n3C)C(C)C)c1 (stereo unspecified) the results were Tau ThT inhib -5%, Tau fluor cs -9% and Tau fibril FP -6%.
